Test [1] in a line: qHTS of pediatric cancer cell lines to identify multiple opportunities for drug repurposing: Confirmatory screen for BT-37 cells (AID 1347117).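 Also: potency is read from the fitted curve at half-maximal effect; viability measured after 48 h of compound exposure; nearly all actives have a fitted effect of over 55% in size.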 An outline of the steps:
(§1)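 Cells (500-1,000/well) in growth media were settled 5 h at 37 degrees C, then given compounds for 48 h. Viability was read as CellTiter-Glo luminescence. Primary runs used MIPE at 11 points (0.78 nM-46 µM) and NPC at 8 points (0.59 nM-46 µM); follow-ups used 11 points.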
For orientation: Quantitative high-throughput screening tests each substance at several concentrations.

A short description of test [2]: qHTS of pediatric cancer cell lines to identify multiple opportunities for drug repurposing: Confirmatory screen for TC32 cells (AID 1347118).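 Also: potency is read from the fitted curve at half-maximal effect; cells exposed to compound for 48 h before the read; nearly all actives have a fitted effect of over 65% in size.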 In a few lines:
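Luminescent CellTiter-Glo read-out of metabolically active TC32 cells after 48 h compound exposure. Primary: MIPE 11-point, 0.78 nM–46 µM; NPC 8-point, 0.59 nM–46 µM. Confirmatory: 11-point dilutions.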

Test [3] in a line: qHTS of pediatric cancer cell lines to identify multiple opportunities for drug repurposing: Confirmatory screen for MG 63 (6-TG R) cells (AID 1347119). Also: nearly all actives have a fitted effect of over 55% in size. Also: potency is read from the fitted curve at half-maximal effect. An outline of the steps:
as §1

Test [4] is described as follows: qHTS of pediatric cancer cell lines to identify multiple opportunities for drug repurposing: Confirmatory screen for U-2 OS cells (AID 1347122). Also: nearly all actives have a fitted effect of over 65% in size. Also: potency is read from the fitted curve at half-maximal effect. In a few lines:
as §1

Test [5] is described as follows: qHTS of pediatric cancer cell lines to identify multiple opportunities for drug repurposing: Confirmatory screen for Rh41 cells (AID 1347123). Also: potency is read from the fitted curve at half-maximal effect; nearly all actives have a fitted effect of over 60% in size. In a few lines:
as §1

Test [6] is described as follows: qHTS of pediatric cancer cell lines to identify multiple opportunities for drug repurposing: Confirmatory screen for Rh30 cells (AID 1347126). Also: potency is read from the fitted curve at half-maximal effect; nearly all actives have a fitted effect of over 55% in size. In a few lines: as §1
A short description of test [7]: qHTS of pediatric cancer cell lines to identify multiple opportunities for drug repurposing: Confirmatory screen for OHS-50 cells (AID 1347128).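 Also: potency is read from the fitted curve at half-maximal effect; compound exposure lasted 48 h at 37 degrees C; nearly all actives have a fitted effect of over 55% in size.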 An outline of the steps: as §1
Test [8] can be described thus: qHTS of pediatric cancer cell lines to identify multiple opportunities for drug repurposing: Confirmatory screen for SK-N-SH cells (AID 1347129).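 Also: potency is read from the fitted curve at half-maximal effect; cells exposed to compound for 48 h before viability read; nearly all actives have a fitted effect of over 60% in size.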 In a few lines: as §1
In test [9] the target is Furin (Homo sapiens) (UniProt P09958). The experiment in a line: Furin counterscreen qHTS for Zika virus inhibitors (AID 1347149).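 Also: purified recombinant full-length human furin enzyme at 5 nM; fluorescence gain from furin cutting a BOC-RVRR-AMC peptide substrate over 15 min; top concentration of the series differs between compounds; nearly all actives have a fitted effect of over 70% in size.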 In a few lines:
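Fluorogenic cleavage of BOC-RVRR-AMC (2 microM final, Km ~15 µM) was monitored (ex 340, em 450 nm) at 37C after 15 min RT preincubation of 5 nM furin with compounds in HEPES pH 7.0 buffer with CaCl2 and Triton X-100. Percent inhibition was fitted to a 4-parameter Hill curve.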
In general terms: A counterscreen serves to expose hits that act by an unwanted route or on another target.

In test [10] the test system is Zika virus NS2B-NS3 protease (unlinked). The experiment in a line: Optimization of GU AMC qHTS for Zika virus inhibitors: Unlinked NS2B-NS3 protease assay (AID 1347151). Also: series mostly up to about 52 µM; nearly all actives have a fitted effect of over 80% in size. An outline of the steps:
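Unlinked protease (25 nM final); buffer 10 mM Tris-HCl pH 8.0 + 0.01% Tween 20; AMC substrate; 15 min RT, dark; Δfluorescence normalized to no-inhibitor/no-enzyme controls; 4-parameter Hill fit.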

Test [11] concerns Zika virus NS2B-NS3 protease. The experiment in a line: Primary screen GU AMC qHTS for Zika virus inhibitors (AID 1347154). Also: nearly all actives have a fitted effect of over 70% in size. Also: potency is read from the fitted curve at half-maximal effect. An outline of the steps: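 Unlinked Zika NS2B hydrophilic domain/NS3 protease domain noncovalent complex (25 nM final) in 10 mM Tris-HCl pH 8.0, 0.01% Tween 20, with AMC peptide substrate. Fluorescence (ex 340, em 450 nm) change over 15 min, room temperature; percent inhibition fitted to 4-parameter Hill equation.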

Test [12] is described as follows: qHTS of pediatric cancer cell lines to identify multiple opportunities for drug repurposing: Confirmatory screen for RD cells (AID 1347124).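 Also: cells exposed to compound for 48 h before viability readout; nearly all actives have a fitted effect of over 65% in size.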 An outline of the steps:
as §1

This note sets out measurements from PubChem BioAssay (NCATS).

Inconclusive results are not listed. A call without a number means that no potency is given here. Values without a mark were called inactive. The source made the active and inactive calls. Calls follow the shape of the dose curve; as a rule, active = well fitted curve in the direction sought with a large enough effect; inconclusive = small, poorly fitted or top-dose-only effect, or another doubt; inactive = no such curve, though single readings can be large; an effect the other way counts as inactive or inconclusive.

Furin (Homo sapiens), sequence (P09958 whole entry, looked up): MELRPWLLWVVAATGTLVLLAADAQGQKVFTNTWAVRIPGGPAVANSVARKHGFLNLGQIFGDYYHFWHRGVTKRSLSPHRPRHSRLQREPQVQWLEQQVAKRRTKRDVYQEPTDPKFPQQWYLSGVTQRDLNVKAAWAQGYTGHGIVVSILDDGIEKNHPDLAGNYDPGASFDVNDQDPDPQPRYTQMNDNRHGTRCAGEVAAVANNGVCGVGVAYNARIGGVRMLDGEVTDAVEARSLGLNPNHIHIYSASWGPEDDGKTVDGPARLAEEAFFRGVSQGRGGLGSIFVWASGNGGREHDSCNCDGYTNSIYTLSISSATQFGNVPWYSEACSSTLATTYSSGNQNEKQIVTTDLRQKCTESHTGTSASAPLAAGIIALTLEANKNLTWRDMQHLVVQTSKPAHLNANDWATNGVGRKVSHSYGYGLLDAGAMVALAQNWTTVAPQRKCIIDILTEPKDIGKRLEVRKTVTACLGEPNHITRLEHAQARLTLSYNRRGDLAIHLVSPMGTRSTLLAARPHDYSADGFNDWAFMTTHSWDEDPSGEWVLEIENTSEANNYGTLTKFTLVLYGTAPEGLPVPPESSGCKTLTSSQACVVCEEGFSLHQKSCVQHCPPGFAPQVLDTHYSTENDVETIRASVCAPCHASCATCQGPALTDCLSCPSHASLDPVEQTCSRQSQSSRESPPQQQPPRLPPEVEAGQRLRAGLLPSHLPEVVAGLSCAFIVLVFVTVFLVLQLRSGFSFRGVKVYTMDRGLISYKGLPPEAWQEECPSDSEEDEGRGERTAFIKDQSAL

For `C[C@H]1O[C@@H](O[C@H]2CC[C@@]3(C)[C@H](CC[C@@H]4[C@@H]3C[C@@H](O)[C@]3(C)[C@@H](C5=CC(=O)OC5)CC[C@]43O)C2)C[C@H](O)[C@@H]1O[C@H]1C[C@H](O)[C@H](O[C@H]2C[C@H](O)[C@H](O[C@@H]3O[C@H](CO)[C@@H](O)[C@H](O)[C@H]3O)[C@@H](C)O2)[C@@H](C)O1`, the Potency in [1] is 185 nM (active); in test [2], 233 nM (active); in [3], 293 nM (active); in test [4], 293 nM (active); in [5], 147 nM (active); in test [6], 414 nM (active). Moreover, the values for the Potency in test [7] and in test [8] were 293 nM (active) and 332 nM (active), respectively. The Potency result in test [9] and in test [11] was “inactive” in each case. In addition, in test [10], the result was inactive. Take `CC(C)Cc1ccc(CC(=O)O)cc1`: in test [11], the Potency entry was “inactive”. On to `CCN(CC)CCOc1ccc2c(c1)C(=O)c1cc(OCCN(CC)CC)ccc1-2`, for which the Potency in test [1] is 20800 nM (active); in test [2], 9270 nM (active); in test [5], 23300 nM (active); in test [8], 18700 nM (active). Further, the Potency entry in [3], in test [4], in test [12] and in [11] was “inactive” throughout. On to `Cc1cc(C)cc(OCC2CNC(=O)O2)c1` (stereo unspecified), for which the Potency entry in test [11] was “inactive”. Same read-out and setting: to `CC(=O)Oc1ccc(C)cc1` belongs “inactive”; to `CCOC(=O)[C@@](C)(N)Cc1ccc(O)c(O)c1`, “inactive”; to `COc1ccc2c(c1)c1c3n2CCN(C)C3=NCC1`, “inactive”. Regarding `CC(=O)O[C@]1(C(C)=O)CC[C@H]2[C@@H]3C=C(C)C4=CC(=O)CC[C@]4(C)[C@H]3CC[C@@]21C`, in [11], the Potency entry was “inactive”. On the same count and under the same terms, then `CCOc1ccccc1C(N)=O`, with “inactive”; and `COc1ccc(CCN(C)CCCN2CCc3cc(OC)c(OC)cc3CC2=O)cc1OC`, with “inactive”. Same read-out and setting: to `CCCCC(CC)COC(=O)/C=C/c1ccc(OC)cc1` (stereo unspecified) belongs “inactive”; to `Cc1ccc2c(Br)cc(Br)c(O)c2n1`, “inactive”.

Take `N#C/C(=C1\SCC(c2ccccc2Cl)S1)n1ccnc1` (stereo unspecified): the Potency entry in test [11] is “inactive”. The same measure, in the same setting: to `Cc1cccc(C)c1NC(=O)CN1CCCC1` belongs “inactive”; to `CCCCC(CC)COC(=O)c1ccc(N(C)C)cc1` (stereo unspecified), “inactive”. Still for that read-out and setting: to `C/C=C/c1ccc(O)c(OC)c1` belongs “inactive”; to `CCCN(CCC)S(=O)(=O)c1ccc(C(=O)O)cc1`, “inactive”. Still for that read-out and setting: to `CC(=O)Nc1ncc([N+](=O)[O-])s1` belongs “inactive”; to `OC[C@H]1O[C@@H]2O[C@H]3[C@H](O)[C@@H](O)[C@@H](O[C@H]4[C@H](O)[C@@H](O)[C@@H](O[C@H]5[C@H](O)[C@@H](O)[C@@H](O[C@H]6[C@H](O)[C@@H](O)[C@@H](O[C@H]7[C@H](O)[C@@H](O)[C@@H](O[C@H]8[C@H](O)[C@@H](O)[C@@H](O[C@H]1[C@H](O)[C@H]2O)O[C@@H]8CO)O[C@@H]7CO)O[C@@H]6CO)O[C@@H]5CO)O[C@@H]4CO)O[C@@H]3CO`, “inactive”; to `CC(=O)NC(=O)c1ccccc1O`, “inactive”.

For `N[C@H](C(=O)O)[C@@H](O)c1ccc(O)c(O)c1`, the Potency in test [11] is 12800 nM (active). Regarding `COc1ccc(/C=N/NC(=O)c2ccncc2)cc1OC`, in test [11], the Potency result is “inactive”. Still for that read-out and setting: to `CC(C)[C@@H]1CC[C@@H](C)CC1=O` belongs “inactive”; to `CC(=O)OCC1=C(C(=O)O)N2C(=O)[C@@H](NC(=O)CSc3ccncc3)[C@H]2SC1`, “inactive”; to `CN(C)CCOC(c1ccc(Cl)cc1)c1ccccn1` (stereo unspecified), “inactive”. Still for that read-out and setting: to `N/C(=N\N=C\c1ccc(Cl)cc1)N/N=C/c1ccc(Cl)cc1` belongs “inactive”. The same measure, in the same setting: to `Nc1nc(N)c(-c2ccccc2)s1` belongs “inactive”; to `CN(C)CCOC(=O)C(c1ccccc1)C1(O)CCCC1` (stereo unspecified), “inactive”; to `CNCCCCOc1ccccc1Cc1ccccc1`, “inactive”. As for `Nc1ccc(C(=O)NCC(=O)O)cc1`, the Potency entry in [11] was “inactive”.

Regarding `CCCCC(CC)CN1CN(CC(CC)CCCC)CC(C)(N)C1` (stereo unspecified), the Potency result in [11] is “inactive”. On the same count and under the same terms, to `CCCCCCCCCCCCCC(=O)OC(C)C` belongs “inactive”. The same measure, in the same setting: to `COc1ccc(CN(CCN(C)C)c2ncccn2)cc1` belongs “inactive”.

Take `NC(=O)n1c(O)c(C(=O)c2cccs2)c2cc(Cl)ccc21`: the Potency entry in test [11] was “inactive”.
